The source of these data is PubChem BioAssay (Tox21).

Test [1] has as its target Progesterone receptor (Homo sapiens) (UniProt P06401). The experiment in a line: qHTS assay to identify small molecule agonists of the progesterone receptor (PR) signaling pathway (AID 1346784; calls by dose curve; note: nearly all actives have a fitted effect of over 30% in size; note: potency is the fitted concentration of half-maximal effect). In a few lines: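 PR-UAS-bla HEK 293T cells (beta-lactamase reporter under UAS) in 2% charcoal-stripped FBS, dosed with 23 nL compound after 6 hr, incubated 16hr at 37C. LiveBLAzer B/G FRET substrate added, fluorescence read after 2 hours.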

Test [2] has the same target. Kind of test: qHTS assay to identify small molecule antagonists of the progesterone receptor (PR) signaling pathway (AID 1346795; active = well fitted inhibition curve with a large enough effect in the signal ratio in the repeat runs, not every such curve was filed as active; the % refers to the signal ratio; note: potency is the fitted concentration of half-maximal effect). The gist of the method: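 PR-UAS-bla HEK293T cells with beta-lactamase reporter under UAS control, in 2% charcoal-stripped FBS, treated with compounds plus 1 nM promegestone (R5020, final) for 16 hr at 37C. Read-out: FRET beta-lactamase substrate fluorescence after 2 hr at room temperature.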
A general note: Quantitative high-throughput screening tests each substance at several concentrations.

A short description of test [3]: qHTS assay to identify small molecule antagonists of the progesterone receptor (PR) signaling pathway - cell viability counter screen (AID 1346798). Note: series mostly up to about 92 µM; nearly all actives have a fitted effect of over 50% in size. In a few lines:
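PR-UAS-bla HEK293T cells, 3,000/well in 2% charcoal-stripped FBS medium, dosed with compounds plus R5020 agonist and incubated 16 h at 37C. Viability then measured in the same wells by CellTiter-Glo luminescence after 30 min at RT.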

Test [4] can be described thus: qHTS assay to identify small molecule agonists of the progesterone receptor (PR) signaling pathway - cell viability counter screen (AID 1346799; calls by dose curve; note: nearly all actives have a fitted effect of over 45% in size). The gist of the method: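 Counter screen in the PR-UAS-bla HEK293T wells (2% charcoal-stripped FBS, 16 h compound exposure at 37 C) after the bla read. CellTiter-Glo added, 30 min at room temperature, luminescence read as cell viability.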

Test [5] in a line: qHTS assay to identify small molecule antagonists of the TGF-beta/Smad signaling pathway - cell viability counter screen (AID 1346824). Note: nearly all actives have a fitted effect of over 50% in size. In a few lines:
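SBE-bla HEK 293T cells were plated overnight at 37 C, then given compounds in DMSO plus TGF-beta1 (added as 0.25 ng/mL solution) for 5 hr. After the bla read, CellTiter-Glo was added to the same wells and luminescence read after 30 min at room temperature.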

Test [6] is described as follows: qHTS assay to identify small molecule agonists of the TGF-beta/Smad signaling pathway - cell viability counter screen (AID 1346829). Note: top concentration of the series differs between compounds; nearly all actives have a fitted effect of over 45% in size. In a few lines: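 Compound-treated SBE-bla HEK 293T cells (5 hr, 37 C) were assessed for viability with CellTiter-Glo in parallel with the reporter read.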
Test [7] can be described thus: qHTS assay to identify small molecule agonists of the TGF-beta/Smad signaling pathway (AID 1346859; active = well fitted activation curve with a large enough effect in the signal ratio in the repeat runs, not every such curve was filed as active; the % refers to the signal ratio; note: series mostly up to about 77 µM). In a few lines: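 SBE-bla HEK293T cells plated overnight, then compound exposure for 5 h at 37 C. Beta-lactamase reporter read with LiveBLAzer B/G FRET substrate after 2 h at room temperature, fluorescence at 405 nm excitation, 460/530 nm emission.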
The target in test [8] is Thyrotropin-releasing hormone receptor (Homo sapiens) (UniProt P34981). The experiment in a line: qHTS assay to identify small molecule antagonists of the thyrotropin-releasing hormone receptor (TRHR) signaling pathway (AID 1346877; active = well fitted inhibition curve with a large enough effect in the repeat runs, not every such curve was filed as active; note: series mostly up to about 51 µM). In a few lines: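 Kinetic fluorescence (3 min, 1 s resolution) following stimulation with TRH at 1 nM final; HEK293 cells bearing human TRHR; 5 min compound preincubation at RT; concentration-response over 15 points, triplicates.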
Chain of Thyrotropin-releasing hormone receptor (Homo sapiens) (P34981 whole entry, looked up): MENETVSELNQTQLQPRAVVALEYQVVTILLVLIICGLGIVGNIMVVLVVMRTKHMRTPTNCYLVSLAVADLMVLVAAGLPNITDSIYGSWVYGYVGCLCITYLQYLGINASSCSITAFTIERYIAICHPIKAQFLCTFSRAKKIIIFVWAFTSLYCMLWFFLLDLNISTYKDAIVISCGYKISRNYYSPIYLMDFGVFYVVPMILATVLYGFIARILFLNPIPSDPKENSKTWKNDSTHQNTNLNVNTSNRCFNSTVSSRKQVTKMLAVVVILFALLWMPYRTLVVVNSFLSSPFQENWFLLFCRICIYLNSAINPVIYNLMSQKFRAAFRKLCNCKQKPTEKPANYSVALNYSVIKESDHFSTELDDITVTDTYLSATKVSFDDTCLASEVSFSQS

Test [9] shares this target. The experiment in a line: qHTS assay to identify small molecule agonists of the thyrotropin-releasing hormone receptor (TRHR) signaling pathway (AID 1346891; calls by dose curve; note: series mostly up to about 58 µM). The gist of the method:
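HEK293 cells expressing TRHR plated 18 h at 37 C/5% CO2, calcium dye-loaded 2 h at 37 C, then compound added (agonist mode); kinetic calcium fluorescence read 3 min at 1 s intervals; 15 concentrations in triplicate.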

Test [10] in a line: Human pregnane X receptor (PXR) small molecule agonists, qHTS cell viability counter screen (AID 1346977). Note: nearly all actives have a fitted effect of over 50% in size. The gist of the method: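 PXR-Luc HepG2 cells (2,000/well, 5% charcoal-stripped FBS) preincubated 5 hr, then exposed to compounds 24 hr at 37 C. Viability read in the same wells by CellTiter-Fluor fluorescence, reagent added at 23 hr, 1 hr incubation.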

A number with no mark means an inactive call. Results filed as inconclusive are left out. Activity calls are given as the source filed them. Unless noted, calls come from the whole dose curve; as a rule, active = well fitted curve in the direction sought with a large enough effect in the repeat runs; inconclusive = weak or mixed curves; inactive = no such curve, though single readings can be large; an effect the other way counts as inactive or inconclusive.
% is set by controls: 0 for no effect and ±100 for the full control effect.

Chain of Progesterone receptor (Homo sapiens) (P06401 whole entry, looked up): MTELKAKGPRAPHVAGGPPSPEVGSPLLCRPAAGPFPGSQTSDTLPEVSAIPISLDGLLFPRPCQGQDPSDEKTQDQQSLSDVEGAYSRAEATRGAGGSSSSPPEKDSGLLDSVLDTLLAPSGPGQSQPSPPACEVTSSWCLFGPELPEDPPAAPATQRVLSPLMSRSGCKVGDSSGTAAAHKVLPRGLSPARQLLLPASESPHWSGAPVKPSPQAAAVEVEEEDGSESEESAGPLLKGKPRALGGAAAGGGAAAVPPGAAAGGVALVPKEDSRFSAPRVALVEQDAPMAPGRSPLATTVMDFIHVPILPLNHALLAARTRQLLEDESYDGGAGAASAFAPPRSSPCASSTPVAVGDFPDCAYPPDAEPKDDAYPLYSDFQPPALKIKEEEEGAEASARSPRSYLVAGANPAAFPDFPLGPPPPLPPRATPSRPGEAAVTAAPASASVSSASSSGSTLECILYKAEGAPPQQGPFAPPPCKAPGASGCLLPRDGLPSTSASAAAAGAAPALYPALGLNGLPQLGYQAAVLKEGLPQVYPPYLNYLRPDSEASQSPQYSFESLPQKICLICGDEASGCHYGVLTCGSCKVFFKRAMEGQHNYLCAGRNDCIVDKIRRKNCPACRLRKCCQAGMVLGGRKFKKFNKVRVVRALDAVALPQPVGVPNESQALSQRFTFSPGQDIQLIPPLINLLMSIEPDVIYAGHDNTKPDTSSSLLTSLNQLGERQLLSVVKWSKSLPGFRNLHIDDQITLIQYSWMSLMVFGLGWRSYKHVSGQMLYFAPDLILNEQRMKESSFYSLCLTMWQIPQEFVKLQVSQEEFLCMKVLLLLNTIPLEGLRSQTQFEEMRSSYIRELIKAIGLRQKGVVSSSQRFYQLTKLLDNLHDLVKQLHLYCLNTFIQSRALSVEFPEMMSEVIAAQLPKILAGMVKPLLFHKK

On to `N#CCNCC#N`, for which the Potency entry in test [1], in test [2], in test [3], in test [4], in [5] and in test [10] was “inactive” in each case. In addition, the outcome in test [6], in test [7], in [8] and in test [9] was inactive.

As for `CNC(=O)O/N=C(\C)SC`, the Potency result in [1], in [2], in [3], in [4], in [5] and in test [10] was “inactive” in each case. For the same compound, the call in test [6], in [7], in test [8] and in [9] was inactive.

Regarding `[O]=[Cd]`, the Potency result in test [1], in test [2], in test [3], in test [4], in [5] and in test [10] was “inactive” each time. Besides, the result in [6], in test [7], in test [8] and in [9] was inactive.

On to `O=C(N[C@H]1CN2CCC1CC2)c1cc2ccoc2cn1`, for which the Potency result in test [1], in test [2], in [3], in test [4], in test [5] and in test [10] was “inactive” in each case. The result in test [6], in [7], in test [8] and in test [9] was inactive.

As to `O=[N+]([O-])c1cccc(O)c1`, the Potency entry in [1], in test [2], in test [3], in test [4], in [5] and in [10] was “inactive” in each case. Moreover, the call in test [6], in test [7], in test [8] and in [9] was inactive.

For the compound `N#CCCC#N`, the Potency entry in [1], in test [2], in test [3], in test [4], in test [5] and in test [10] was “inactive” each time. In addition, the compound was classed as inactive in test [6], in test [7], in test [8] and in test [9].

Turning to `CNC(=O)Oc1cccc(C(C)C)c1`, the Potency entry in [1], in test [2], in test [3], in [4], in test [5] and in test [10] was “inactive” throughout. In addition, the compound was called inactive in [6], in test [7], in test [8] and in [9].

As to `[Cl][Sn]([Cl])([Cl])[Cl]`, the Potency entry in test [1], in [2], in [3], in test [4], in [5] and in test [10] was “inactive” throughout. The compound was called inactive in [6], in test [7], in test [8] and in test [9].

`CCCCc1ccc(O)cc1`: the Potency result in [1], in test [2], in test [3], in [4], in test [5] and in test [10] was “inactive” each time. Also, the compound was called inactive in test [6], in [7], in [8] and in [9].

`CN1CCN(C(=O)O[C@H]2c3nccnc3C(=O)N2c2ccc(Cl)cn2)CC1`: the Potency result in [1], in [2], in test [3], in test [4], in [5] and in test [10] was “inactive” each time. The outcome in test [6], in test [7], in test [8] and in [9] was inactive.

On to `O=C(CCN1CC1)OCC(CO)(COC(=O)CCN1CC1)COC(=O)CCN1CC1`, for which the Potency entry in [1], in test [2], in test [3], in test [4], in test [5] and in [10] was “inactive” in each case. Besides, the outcome in test [6], in [7], in [8] and in test [9] was inactive.

On to `CCCCOP(=O)(O)OCCCC`, for which the Potency entry in test [1], in [2], in test [3], in [4], in [5] and in test [10] was “inactive” in each case. In addition, the outcome in [6], in test [7], in test [8] and in test [9] was inactive.

Regarding `CCOP(=S)(OCC)SCSc1ccc(Cl)cc1`, the Potency result in [1], in test [3], in [4], in [5] and in test [10] was “inactive” each time. Also, in test [2], the Potency was 4.86 µM (active). For the same compound, the compound was called inactive in test [6], in test [7], in test [8] and in test [9].

`O=C1c2ccccc2C(=O)c2ccccc21`: the activation in [1] is -0.0487% [at 19 µM]; in test [7] it was -3.6% [at 15.8 µM]; in [9], -0.0612% [at 11.8 µM]. In test [2], the activity change, negative = inhibition was 12.9% [at 18.9 µM]. Moreover, the activity change, negative = cytotoxicity was 9.36% [at 18.9 µM] in test [3], 2.43% [at 19 µM] in test [4], -4.2% [at 15.8 µM] in test [6] and 8.57% [at 19 µM] in [10]. Moreover, the viability change, negative = cytotoxic in test [5] was -2.72% [at 15.8 µM]. Moreover, in test [8], the activity, negative = inhibition is -1.2% [at 10.5 µM].

Turning to `CC(C)COP(=O)(OCC(C)C)OCC(C)C`, the Potency result in test [1], in [2], in test [3], in test [4], in test [5] and in test [10] was “inactive” each time. Besides, the compound was classed as inactive in [6], in [7], in test [8] and in [9].

Turning to `COCC(=O)N(c1c(C)cccc1C)N1CCOC1=O`, the Potency result in test [1], in test [2], in test [3], in test [4], in test [5] and in test [10] was “inactive” each time. In addition, the compound was classed as inactive in test [6], in test [7], in test [8] and in test [9].

Turning to `CC(=O)CC(c1ccc(Cl)cc1)c1c(O)c2ccccc2oc1=O` (centres undefined), the Potency result in [1], in test [2], in test [3], in test [4], in test [5] and in [10] was “inactive” each time. Further, the outcome in [6], in test [7], in test [8] and in test [9] was inactive.

With `C[N+](=O)[O-]`, the Potency entry in test [1], in test [2], in test [3], in test [4], in [5] and in test [10] was “inactive” each time. For the same compound, the compound was called inactive in [6], in test [7], in test [8] and in test [9].

For the compound `c1cc2c(c(N3CCNCC3)c1)OCCO2`, the Potency result in test [1], in test [2], in test [3], in test [4], in test [5] and in test [10] was “inactive” each time. The compound was classed as inactive in [6], in [7], in test [8] and in test [9].

Regarding `CCOc1nc(C(Cl)(Cl)Cl)ns1`, the Potency result in test [1], in test [2], in test [3], in test [4], in test [5] and in test [10] was “inactive” in each case. Further, the outcome in test [6], in [7], in test [8] and in test [9] was inactive.

In the case of `O=C(O)C(Br)CBr` (centres undefined), the Potency in test [1] was 5.54 µM (active). The Potency result in test [2], in test [3], in test [4], in test [5] and in [10] was “inactive” each time. The result in test [6], in test [7], in [8] and in [9] was inactive.

In the case of `CCC(=O)C(CCN(C)C)(c1ccccc1)c1ccccc1`, the Potency result in test [1], in test [2], in test [3], in test [4] and in [5] was “inactive” each time. Also, the compound was called inactive in test [6], in test [7], in [8] and in test [9].

As for `Cc1ncsc1CCCl`, the Potency result in test [1], in [2], in test [3], in test [4], in test [5] and in test [10] was “inactive” throughout. The compound was called inactive in test [6], in test [7], in [8] and in [9].

With `O=CNC(N1CCN(C(NC=O)C(Cl)(Cl)Cl)CC1)C(Cl)(Cl)Cl` (centres undefined), the Potency result in test [1], in [2], in test [3], in [4], in test [5] and in [10] was “inactive” in each case. Moreover, the call in [6], in test [7], in test [8] and in test [9] was inactive.

Take `CCCSC(=O)N(CCC)CCC`: the Potency result in [1], in test [2], in test [3], in [4], in test [5] and in [10] was “inactive” throughout. In addition, the result in [6], in test [7], in test [8] and in [9] was inactive.
